According to PubChem BioAssay AID430 (Sanford-Burnham Center for Chemical Genomics, 2006):
In all, about 63,000 compounds went through this assay and about 1,100 (1.7%) were called active. Rule as the data show it: active = cytotoxicity above about 50%; inactive = the rest. The list comes from a sample in which actives are over-represented; it also holds similar structures and randomly drawn compounds. Results with a measured potency or affinity are listed apart.

assay: HPDE-C7 pancreatic duct cell viability loss – fluorescence, HTS (AID 430); conditions: HPDE-C7 pancreatic duct cells viability, at 10 µM, active compounds read high;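 also: cells exposed to compound for 48 hours before viability readout; 0% = vehicle and 100% = reference cytotoxic drug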

**Q.** With `Cc1nc2c3c4c(sc3n3c(SCC(=O)NCc5ccco5)nnc3n2n1)COC(C)(C)C4` as the compound, how does the cytotoxicity read?
**A.** -6.3% (inactive)

**Q.** With `ONC(=Nc1ccccc1)C(=Nc1ccccc1)NO` as the compound, how does the cytotoxicity read?
**A.** 0.4% (inactive)

**Q.** For `Cc1ccc(-c2nnc(SCc3ccccc3F)o2)cc1`, which cytotoxicity is on record?
**A.** 1.8% (inactive)

**Q.** With `Cn1c(=O)c2c(ncn2CC(=O)N2CCN(c3ccc(F)cc3)CC2)n(C)c1=O` as the compound, how does the cytotoxicity read?
**A.** 4.3% (inactive)

**Q.** With `CC(NC(=O)c1noc2c1CCCC2)c1ccccc1` (stereo unspecified) as the compound, how does the cytotoxicity read?
**A.** 4.7% (inactive)

**Q.** Which cytotoxicity does the source give for `CCOC(=O)c1nc2ccccc2s1` here?
**A.** -0.3% (inactive)

**Q.** With `Cc1cc(-c2ccccc2C(=O)O)on1` as the compound, how does the cytotoxicity read?
**A.** -13.2% (inactive)

**Q.** Which cytotoxicity does the source give for `Cc1cc(Nc2ccc3ccccc3c2)n2ncnc2n1` here?
**A.** -0.5% (inactive)

**Q.** For `O=C1NC2(CCCC2)N=C1c1ccc(Cl)cc1`, which cytotoxicity is on record?
**A.** -2.7% (inactive)

**Q.** With `Cc1c(/C=N/n2cnnc2)c2ccccc2n1CCOc1ccccc1` as the compound, how does the cytotoxicity read?
**A.** 67.6% (active)

**Q.** With `COC(=O)c1oc2ccc(Br)cc2c1-n1cccc1` as the compound, how does the cytotoxicity read?
**A.** 1.1% (inactive)

**Q.** For `O=C(CCCSc1nc2ccccc2s1)Nc1nccs1`, which cytotoxicity is on record?
**A.** -2.3% (inactive)

**Q.** Which cytotoxicity does the source give for `COc1ccccc1Oc1cc(C#N)c(C#N)cc1-n1nnc2ccccc21` here?
**A.** -8.8% (inactive)

**Q.** Which cytotoxicity does the source give for `c1ccc2c(c1)[nH]c1c(N3CCSCC3)ncnc12` here?
**A.** 44% (inactive)

**Q.** Which cytotoxicity does the source give for `COc1cccc(-c2nnc(NC(=O)c3ccc(S(=O)(=O)N4CC(C)OC(C)C4)cc3)o2)c1` (stereo unspecified) here?
**A.** -5.9% (inactive)

**Q.** For `Cc1ccc2c(c1)c1c3n2CCN(C(=O)CN2CCN(C)CC2)C3CCC1` (stereo unspecified), which cytotoxicity is on record?
**A.** 42.4% (inactive)

**Q.** With `CCOC(=O)c1[nH]c2c(c1C)C(=O)CC(c1ccco1)C2` (stereo unspecified) as the compound, how does the cytotoxicity read?
**A.** 70.2% (active)

**Q.** For `COc1ccc(OC)c(NC(=O)c2cc(-c3ccc(C)cc3O)n[nH]2)c1`, which cytotoxicity is on record?
**A.** -13.3% (inactive)

**Q.** Which cytotoxicity does the source give for `Cc1ccc(S(=O)(=O)C2(C(=O)N3CCN(C4CCCCC4)CC3)CC2)cc1` here?
**A.** 6.1% (inactive)

**Q.** Which cytotoxicity does the source give for `COc1ccc(S(=O)(=O)Cc2ccc(C(=O)N3CCN(c4ccccc4F)CC3)o2)cc1` here?
**A.** -21.7% (inactive)

**Q.** Which cytotoxicity does the source give for `CC(Sc1nnc(Cn2c(=O)sc3ccccc32)n1C)c1ccccc1` (stereo unspecified) here?
**A.** -13.8% (inactive)

**Q.** For `COc1ccc(-c2cc(-c3cccs3)c(C#N)c(SCC(=O)NCc3ccco3)n2)cc1`, which cytotoxicity is on record?
**A.** 52% (active)

**Q.** Which cytotoxicity does the source give for `CCN(CC)CCOc1nc(C)nc2c1oc1ccccc12` here?
**A.** -0.5% (inactive)

**Q.** With `CCS(=O)(=O)CCSc1nc2ccccc2o1` as the compound, how does the cytotoxicity read?
**A.** -9.3% (inactive)

**Q.** For `c1ccc(C2=Nn3c(nnc3-c3n[nH]c4c3CCC4)SC2)cc1`, which cytotoxicity is on record?
**A.** 8.7% (inactive)

**Q.** Which cytotoxicity does the source give for `CS(=O)(=O)c1ccc2nc(NC(=O)c3cccs3)sc2c1` here?
**A.** -8.3% (inactive)

**Q.** Which cytotoxicity does the source give for `COc1ccc(S(=O)(=O)C(C#N)c2nc3ccccc3nc2N2CCCCC2)cc1` (stereo unspecified) here?
**A.** -10.2% (inactive)

**Q.** With `COc1ccc(OC)c(NS(=O)(=O)c2ccc(N3CCCC3=O)cc2)c1` as the compound, how does the cytotoxicity read?
**A.** 75.9% (active)

**Q.** With `N#CCCS(=O)(=O)c1nnnn1-c1ccccc1` as the compound, how does the cytotoxicity read?
**A.** 64.6% (active)

**Q.** With `CC1CC(C)CN(C(=O)c2cn(C)c3ccc(S(=O)(=O)N(C)C)cc3c2=O)C1` (stereo unspecified) as the compound, how does the cytotoxicity read?
**A.** 0.8% (inactive)

**Q.** With `Cc1cccc2sc(NC(=O)CNS(=O)(=O)c3ccc(Br)s3)nc12` as the compound, how does the cytotoxicity read?
**A.** 1.3% (inactive)

**Q.** With `COc1cc(C2c3c(-c4cc(C)cc(C)c4O)n[nH]c3C(=O)N2CCCO)cc(OC)c1OC` (stereo unspecified) as the compound, how does the cytotoxicity read?
**A.** 0.6% (inactive)

**Q.** For `Cc1cccc(NC(=O)Nc2ccc(C#N)cc2)n1`, which cytotoxicity is on record?
**A.** -0.1% (inactive)

**Q.** Which cytotoxicity does the source give for `COc1ccc(CCNC(=O)CN2C(=O)c3ccccc3S2(=O)=O)cc1OC` here?
**A.** 0.7% (inactive)

**Q.** For `COC(=O)Cc1cc(=O)n(-c2nc3ccccc3s2)[nH]1`, which cytotoxicity is on record?
**A.** 74.2% (active)

**Q.** For `CC(NS(=O)(=O)c1ccc(OCC(=O)N2CCOCC2)c(Cl)c1)c1ccccc1` (stereo unspecified), which cytotoxicity is on record?
**A.** 3.2% (inactive)

**Q.** For `Cc1ccc(C)c(Cn2c(=O)n(CCC(=O)NCc3ccco3)c(=O)c3ccccc32)c1`, which cytotoxicity is on record?
**A.** -14.5% (inactive)

**Q.** With `CCCn1cnc2cc(NCc3cccc(OC)c3O)ccc21` as the compound, how does the cytotoxicity read?
**A.** 5.7% (inactive)

**Q.** With `COc1ccc(C2=NOC(C(=O)N3CCOCC3)C2)cc1OC` (stereo unspecified) as the compound, how does the cytotoxicity read?
**A.** -3.2% (inactive)

**Q.** Which cytotoxicity does the source give for `CCOc1ccc2nc(NCCO)[nH]c2c1` here?
**A.** -2.1% (inactive)

**Q.** For `CCn1c2ccccc2c2cc(C3C(C#N)=C(N)OC4=C3C(=O)CC(C)(C)C4)ccc21` (stereo unspecified), which cytotoxicity is on record?
**A.** -26.8% (inactive)

**Q.** Which cytotoxicity does the source give for `COc1ccc(NC(=O)C2CCCN2S(=O)(=O)c2cccc3cccnc23)c(OC)c1` (stereo unspecified) here?
**A.** 5.8% (inactive)

**Q.** Which cytotoxicity does the source give for `CCOc1ccc2[nH]c(=O)c(CN(CCO)C(=O)c3ccc(Br)cc3)cc2c1` here?
**A.** 6.1% (inactive)

**Q.** For `CC(CN1CCOCC1)OC(=O)c1ccc2c(c1)OCCO2` (stereo unspecified), which cytotoxicity is on record?
**A.** 4.5% (inactive)

**Q.** With `CC1CCc2nc(NC(=O)c3ccco3)sc2C1` (stereo unspecified) as the compound, how does the cytotoxicity read?
**A.** -13.6% (inactive)

**Q.** For `Cn1cc(C(=O)NC2CCCCCC2)c(=O)c2cc(S(=O)(=O)N3CCCC3)ccc21`, which cytotoxicity is on record?
**A.** -2.6% (inactive)

**Q.** Which cytotoxicity does the source give for `CCOC(=O)c1cn(CC)c2cc(N3CCCCC3)c(F)cc2c1=O` here?
**A.** 3.7% (inactive)

**Q.** For `O=C(c1ccc(Cn2cc(Cl)cn2)o1)N1CCN(Cc2ccc3c(c2)OCO3)CC1`, which cytotoxicity is on record?
**A.** 12.9% (inactive)

**Q.** With `O=C(C1=C(O)C(=O)N(c2ncccn2)C1c1ccc(Cl)c(Cl)c1)c1ccco1` (stereo unspecified) as the compound, how does the cytotoxicity read?
**A.** 7.8% (inactive)

**Q.** For `CCOc1cc2c(C#N)c(N3CCOCC3)nc(N)c2c(N)n1`, which cytotoxicity is on record?
**A.** 23% (inactive)

**Q.** Which cytotoxicity does the source give for `COC(=O)C1=C(N)Oc2cc(C)oc(=O)c2C1c1ccncc1` (stereo unspecified) here?
**A.** 0.6% (inactive)

**Q.** With `O=C(NC1CCCCC1)c1ccc(CS(=O)(=O)Cc2ccccc2F)o1` as the compound, how does the cytotoxicity read?
**A.** -6.3% (inactive)

**Q.** With `Cc1ccc(-c2csc(N3CCC(NS(=O)(=O)c4ccc5c(c4)OCCO5)CC3)n2)cc1` as the compound, how does the cytotoxicity read?
**A.** 54.6% (active)

**Q.** Which cytotoxicity does the source give for `COc1ccc(N2CCN(Cc3nc(N)nc(Nc4ccc(C)c(Cl)c4)n3)CC2)cc1` here?
**A.** 7.9% (inactive)

**Q.** Which cytotoxicity does the source give for `Cc1cc(=O)[nH]c(SCc2cc(=O)n3nc(C)sc3n2)n1` here?
**A.** 2.5% (inactive)

**Q.** Which cytotoxicity does the source give for `CC1=C(C(=O)OCc2ccccc2)C(c2ccco2)C2=C(CC(C)(C)CC2=O)N1` (stereo unspecified) here?
**A.** 22.7% (inactive)

**Q.** Which cytotoxicity does the source give for `Cc1ccc(CNC(=O)c2cc3c(=O)n4ccccc4nc3n(Cc3ccco3)c2=N)cc1` here?
**A.** 104% (active)

**Q.** For `Cc1cc(=O)n2c3c(sc2n1)C(=O)N(Cc1ccccc1)C3=O`, which cytotoxicity is on record?
**A.** 3.8% (inactive)

**Q.** For `CCOc1cc(C(=O)N2CCc3cc(OC)c(OC)cc3C2)ccc1OC(F)F`, which cytotoxicity is on record?
**A.** 82.5% (active)

**Q.** With `O=C(Nc1ccc(-c2nc3ncccc3o2)cc1)c1ccco1` as the compound, how does the cytotoxicity read?
**A.** 1.1% (inactive)

**Q.** Which cytotoxicity does the source give for `Nc1nc(-c2ccccc2)cc(N2CCCCC2)n1` here?
**A.** 50.6% (active)
